Among all 420,000 compounds or so, about 64,000 (15%) were called active. Another 27% or so got no clear call; they are omitted. The call rests on the fitted dose curve; in most records, active means well fitted inhibition curve with a large enough effect; inconclusive means small, poorly fitted or top-dose-only effect; inactive means flat fitted curve, though single readings scatter. Only a sample is shown.
Experiment: qHTS for Inhibitors of human tyrosyl-DNA phosphodiesterase 1 (TDP1): qHTS in cells in absence of CPT; further: nearly all actives have a fitted effect of over 55% in size
Settings: DT40 Tdp1-/- hTDP1 cells, no CPT, ATP luminescence, 48 h; activity change, negative = growth inhibition: at 46.2 µM (top of the series)
Summary of the method: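 Stably hTDP1-transfected Tdp1-null chicken DT40 cells were treated with library compounds minus camptothecin and grown for at least 48 hr at 37 °C, after which cellular ATP was quantified by luminescence.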
On the % scale 0 is the no-effect control and ±100 the full control effect; potency means the concentration at half of the fitted maximal effect.

Row | SMILES | activity change, negative = growth inhibition | Potency
1 | CCOC(=O)c1[nH]c2c(c1-c1ccccc1)C(=O)CC(c1ccc(Cl)cc1)C2 (stereo not given) | -6.33% (inactive) | 
2 | COc1ccc(Nc2ncnc3ccc(Br)cc23)c(OC)c1 | -19.2% (inactive) | 
3 | CN(C)S(=O)(=O)c1ccc(NC(=O)COC(=O)Cn2[nH]c(=O)c3ccccc3c2=O)cc1 | 4.3% (inactive) | 
4 | CCOCCN(C=O)c1cccc(OC)c1 | -14.8% (inactive) | 
5 | Cc1cc(C)nc(NS(=O)(=O)c2ccc(NC(=O)c3cc(=O)c4ccc(C)c(C)c4o3)cc2)n1 | -12.7% (inactive) | 
6 | O=C(Cn1ccc([N+](=O)[O-])n1)NCc1cccs1 | -15% (inactive) | 
7 | CCN1CCN(C(=O)c2cc3cc4ccc(OC)cc4nc3s2)CC1 | -22.2% (inactive) | 
8 | CCN(CC(=O)NCc1ccc(Cl)cc1)C(=O)CSc1ccccc1 | -21.6% (inactive) | 
9 | CCOc1ccc(NC(=O)C2CCN(C(=O)N3CCOc4ccccc43)CC2)cc1 |  | 20.6 µM (active)
10 | Cc1ccc(NS(=O)(=O)c2ccc(-c3coc(C)n3)cc2)c(C)c1 | -28.1% (inactive) | 
11 | CCOC(=O)c1c(-c2ccc(-c3ccccc3)cc2)csc1NC(=O)CCC(=O)O | 15.5% (inactive) | 
12 | O=C(CCN1C(=O)c2ccccc2C1=O)NCCCn1ccnc1 | -7.45% (inactive) | 
13 | CCOC(=O)c1ccc(NC(=O)Cn2cnc3cc(C)c(C)cc32)cc1 |  | 0.517 µM (active)
14 | O=C1COc2c1ccc(O)c2O | 0.378% (inactive) | 
15 | CNc1ccc(-c2nc(-c3ccccc3C)no2)cc1[N+](=O)[O-] | -16% (inactive) | 
16 | O=C1NCC(Nc2ccccc2)C(=O)N1 (stereo not given) | 12.2% (inactive) | 
17 | CC(C)=CC(=O)Nc1nnc(-c2ccc(F)cc2)s1 | -7.58% (inactive) | 
18 | N#CCCCn1c(O)c(N=NC(=O)C(O)c2ccccc2)c2ccccc21 (stereo not given) | 13.4% (inactive) | 
19 | C[N+](C)(C)CCOP(=O)([O-])OC[C@H](O)CO | -9.67% (inactive) | 
20 | CCOc1ccc(OCc2ccc(C(=O)N(C)c3ccccc3)o2)cc1 |  | 14.6 µM (active)
21 | CCOc1ccc(CNC(=O)c2cc(=O)[nH]c3ccc(S(=O)(=O)N4CCCCC4)cc23)cc1 | -0.677% (inactive) | 
22 | CC(OC(=O)CNC(=O)c1cccc(F)c1)C(=O)NC1CCCCC1C (stereo not given) | 3.97% (inactive) | 

Row | SMILES | activity change, negative = growth inhibition | Potency
23 | Nc1nonc1-n1nnc(C(=O)N/N=C/c2c[nH]c3ccccc23)c1-c1ccccc1 | -12.4% (inactive) | 
24 | O=C(Nc1nnc(CCc2ccccc2)s1)C1CCCO1 (stereo not given) | -8.27% (inactive) | 
25 | COc1ccc(OC)c(/C=N/NC(=O)CSc2nnc(C)n2-c2ccccc2)c1 | -3.99% (inactive) | 
26 | COc1cc(NC(=O)c2ccc(CNc3c(N4CCCC4)c(=O)c3=O)cc2)cc(OC)c1OC | -25.3% (inactive) | 
27 | CCc1ccccc1NC(=O)c1cnn(-c2ccc(F)cc2)c1C1CCNCC1 | -18.4% (inactive) | 
28 | Cc1cc(Cl)c(S(=O)(=O)NCC2CCCO2)cc1OCC(N)=O (stereo not given) | 9.13% (inactive) | 
29 | Cc1ccc(SCC(=O)Nc2ncc(C)s2)cc1 | -28.1% (inactive) | 
30 | CCNc1nc(N)nc(-c2cc(Cl)ccc2OC)n1 | -7.89% (inactive) | 
31 | CNS(=O)(=O)c1ccc(NC(=O)Nc2ccc3c(c2)OCO3)cc1 | -12% (inactive) | 
32 | COc1ccc(Cl)cc1S(=O)(=O)Nc1cccc(C(=O)O)c1 | -5.98% (inactive) | 
33 | CSc1nc(C)nc(C2CC2)c1C#N | -0.461% (inactive) | 
34 | O=c1cnc2cnc(Nc3ccccc3)nc2n1Cc1ccc(F)cc1 | -27.5% (inactive) | 
35 | COCCn1c(=O)[nH]c2cc(C(=O)NCc3cccnc3)ccc2c1=O | 0.434% (inactive) | 
36 | Cc1cc(C)cc(Oc2c(C(F)(F)F)oc3cc(OCC(=O)O)ccc3c2=O)c1 | -19% (inactive) | 
37 | CCc1ccc(NC(=O)CN2C(=O)CCSc3ccc(S(=O)(=O)N4CCCC4)cc32)cc1 | -15.4% (inactive) | 
38 | CCOC(=O)N1CCN(S(=O)(=O)c2ccc(C(=O)Nc3ccc(F)cc3F)cc2)CC1 |  | 1.64 µM (active)
39 | CCSc1nc2sc3c(c2c(=O)n1-c1ccc(C)cc1)CCN(C)C3 |  | 7.31 µM (active)
40 | O=C(CSc1n[nH]c(-c2cccnc2)n1)Nc1ccc(Cl)cc1 | -10.4% (inactive) | 
41 | COC(=O)CC(CC(=O)OC)n1cccc1 | -0.736% (inactive) | 
42 | CCCC(=O)Nc1cc2nn(-c3ccccc3)nc2cc1C | -21% (inactive) | 
43 | CCOc1ccc(OCC)c(NC(=O)CN(c2ccc(C)cc2)S(=O)(=O)c2c(C)n[nH]c2C)c1 |  | 29.1 µM (active)
44 | Cc1cc(N=CC2=C(O)CCCC2=O)no1 | -0.68% (inactive) | 

Row | SMILES | activity change, negative = growth inhibition | Potency
45 | O=C1OCC2=C1C(c1ccc(Cl)cc1)c1cc3c(cc1O2)OCO3 (stereo not given) |  | 16.4 µM (active)
46 | Cc1ccc(-c2nn(CCC(=O)Nc3ccc(Cl)c(Cl)c3)c(=O)c3ccccc23)cc1 |  | 23.1 µM (active)
47 | C=CCN1C(=O)c2ccc(C(=O)N3CCC(C(=O)OCC)CC3)cc2C1=O | -1.68% (inactive) | 
48 | CCOC(=O)c1[nH]c2ccc(C)cc2c1N=C(C)N(C)C | 3.19% (inactive) | 
49 | COc1ccc(C2OCC3(CO2)SC(=O)NC3=O)cc1OC (stereo not given) | -5.98% (inactive) | 
50 | CCn1cc(/C=C(\NC(=O)c2cc(OC)c(OC)c(OC)c2)C(=O)N2CCN(C)CC2)c2ccccc21 | 1.95% (inactive) | 
51 | CC1=NC2(CCCc3c2no[n+]3[O-])N(O)C1(C)C (stereo not given) | -12% (inactive) | 
52 | c1csc(-c2nnc(COc3ccc4c(c3)OCO4)o2)c1 | 0.933% (inactive) | 
53 | CCOc1ccc(C(CC(=O)O)NC(=O)C23CC4CC(CC(C4)C2)C3)cc1OC (stereo not given) | -12.7% (inactive) | 
54 | NS(=O)(=O)c1cc(C(=O)OCC(=O)NNC(=O)c2ccccc2)ccc1Cl | 4.14% (inactive) | 
55 | CN(C)C(=O)CCc1ccc2c3c([nH]c2c1)[C@]1(C)[C@@H](C(=O)N2CCCCC2)C[C@H](CC(=O)NCCC2=CCCCC2)C(=O)N1CC3 |  | 16.4 µM (active)
56 | Cc1c(NC(=O)c2c([N+](=O)[O-])cnn2C)c(=O)n(-c2ccccc2)n1C | 5.36% (inactive) | 
57 | CCOC(=O)c1sc(=NC(=O)c2ccc(Br)cc2)n(C)c1C | 8.68% (inactive) | 
58 | Cc1cc(C)nc(S/C=C/C(=O)c2ccccc2)n1 |  | 2.59 µM (active)
59 | CCOC(=O)c1csc(NC(=O)c2ccc(S(=O)(=O)N3CCCC3)cc2)n1 |  | inactive
60 | c1ccc2cc(OCCN3CCCC3)ccc2c1 | -9.25% (inactive) | 
61 | COc1ccc(CN2C3CCCC2CC(NC(=O)c2cccc(F)c2)C3)cc1 (stereo not given) | -4.72% (inactive) | 
62 | COc1ccc(-c2nnc(SCC(=O)NC3CCCCC3)o2)cc1OC | -28.8% (inactive) | 
63 | O=C(CC(NCc1cccnc1)C(=O)O)Nc1ccc(O)cc1 (stereo not given) | -3.74% (inactive) | 
64 | Cc1ccc(OCC(=O)Nc2ccc(Cl)c(-c3nc4ccccc4[nH]3)c2)cc1C | -98.6% (inactive) | 
65 | Cn1nc(-c2ccccc2)c(CSc2cccc(Cl)c2)c1Cl |  | 18.4 µM (active)
66 | C/C(=N\Nc1nc(Nc2ccccc2)nc(N2CCOCC2)n1)c1cccs1 |  | 20.6 µM (active)

Row | SMILES | activity change, negative = growth inhibition | Potency
67 | N#Cc1nc(/C=C/c2ccc(F)cc2)oc1NC1CCCCC1 | -30% (inactive) | 
68 | CCCCN(C(=O)c1ccc(C)o1)c1c(N)n(CCCC)c(=O)[nH]c1=O | 13.2% (inactive) | 
69 | N=C1C(=O)OCC1c1ccccc1NC(=O)CN1CCCCC1 (stereo not given) | -8.68% (inactive) | 
70 | O=C(O)CCC(=O)NCc1ccc2[nH]c3c(c2c1)CCCC3 | -2.01% (inactive) | 
71 | CCOc1ccc(-c2nc(C)sc2CC(=O)O)cc1 | -5.66% (inactive) | 
72 | CN(C)S(=O)(=O)N1CCC(Oc2cccc(C(=O)NCCCC3CCCC3)c2)CC1 |  | 7.31 µM (active)
73 | CCN(CC)S(=O)(=O)c1ccc(OC)c(NC(=O)CCc2c(C)noc2C)c1 | 12.1% (inactive) | 
74 | Cc1cc(C(F)F)nn1CC(=O)NC1CCCCCC1 | 2.11% (inactive) | 
75 | COc1ccc(NC(=O)N2CCCC(C(=O)Nc3ccccc3OC)C2)cc1 (stereo not given) | -1.09% (inactive) | 
76 | O=C(OCc1nc2ccccc2[nH]1)C1CCCCC1 | -25.3% (inactive) | 
77 | COc1ccc(C(=O)NNS(=O)(=O)c2ccc(C)cc2)cc1 | -3.48% (inactive) | 
78 | Cc1ccc(S(=O)(=O)N2CCCC2C(=O)OCc2nc3sc(C)c(C)c3c(=O)[nH]2)cc1 (stereo not given) | -7.99% (inactive) | 
79 | O=C(NC(=O)N1CCOCC1)c1ccccc1 | 0.215% (inactive) | 
80 | COc1cccc(CNC(=O)C2CCC(CNS(=O)(=O)c3cccs3)CC2)c1 (stereo not given) | -28% (inactive) | 
81 | COC(=O)CC1Oc2ccccc2-n2cc(-c3ccccc3)nc21 (stereo not given) |  | 20.6 µM (active)
82 | O=[N+]([O-])c1ccccc1SNc1ccccn1 |  | 16.4 µM (active)
83 | CCNC(=O)CC1C(=O)N(c2ccc(F)cc2)C(=O)N1Cc1ccc(C)cc1 (stereo not given) | 2.75% (inactive) | 
84 | O=C(NCCCn1ccnc1)c1cc2c(s1)CCCC2 | 13% (inactive) | 
85 | CC(=O)Nc1ccc(OC(=O)COc2ccc(Br)cc2)cc1 | 22.7% (inactive) | 
86 | COc1ccccc1CN1CCC(CNC(=O)c2cnn(-c3cccc(Cl)c3)c2C2CCN(C(=O)OC(C)(C)C)CC2)CC1 |  | 5.8 µM (active)
87 | N#Cc1ccc(COC(=O)Cn2nnc(-c3ccccc3)n2)cc1 | -19% (inactive) | 
88 | COc1ccccc1CNc1ncncc1-c1cccc(NS(C)(=O)=O)c1 | 19.5% (inactive) | 

Row | SMILES | activity change, negative = growth inhibition | Potency
89 | CC(Oc1ccccc1[N+](=O)[O-])C(=O)N/N=C/c1ccoc1 (stereo not given) | 11.1% (inactive) | 
90 | COc1ccc(C)cc1NC(=O)CN(C)S(=O)(=O)c1ccc2c(c1)n(C)c(=O)c(=O)n2C | 6.24% (inactive) | 
91 | Cc1ccc(S(=O)(=O)N2CCOCC2)cc1NC(=O)COC(=O)c1cnccn1 |  | inactive
92 | CCCc1cc(=O)[nH]c(SCC(=O)Nc2ccc(S(=O)(=O)N3CCCC3)cc2)n1 | -2.47% (inactive) | 
93 | Cc1ccc(Cl)cc1NC(=O)CSc1nccn1C | -0.404% (inactive) | 
94 | OC(COCCC12CC3CC(CC(C3)C1)C2)CN1CCCCC1 (stereo not given) |  | 16.4 µM (active)
95 | S=C(NCC1COc2ccccc2O1)Nc1ccc(Br)cc1 (stereo not given) |  | 23.1 µM (active)
96 | Cc1ccc(C2=Nc3c(ccc4ccccc34)C(c3ccncc3)=NN2)cc1 |  | 11.6 µM (active)
97 | Nc1nc(SCC(=O)Nc2ccc(Cl)c([N+](=O)[O-])c2)n[nH]1 | -8.59% (inactive) | 
98 | O=C(NCc1ccc(F)cc1F)[C@@H]1CCCN1C(=O)[C@@H]1CCCN1C(=O)c1cccc(Cl)c1 | -41.3% (inactive) | 
99 | COc1ccc(NS(=O)(=O)c2ccc(Oc3c(C#N)cccc3C#N)cc2)cc1 |  | 5.8 µM (active)
100 | CC(=O)NC1CCN(CC(=O)Nc2nccs2)CC1 | 8.15% (inactive) | 
101 | Oc1ccc(N=Cc2sc3ccccc3c2Cl)cc1 |  | 10.3 µM (active)
102 | CCc1cccc(CC)c1NC(=S)Nc1ccc2cn[nH]c2c1 | -26.7% (inactive) | 
103 | O=C(COc1ccccc1[N+](=O)[O-])N/N=C/c1ccc[nH]1 | -15.9% (inactive) | 
104 | COC(=O)[C@@H]1CC2=CC(=O)CC[C@]2(C)[C@@]23O[C@@H]2C[C@@]2(C)[C@@H](CC[C@@]24CCC(=O)O4)[C@H]13 | -25.3% (inactive) | 
105 | COc1ccc(Cl)cc1N(CC(=O)N/N=C/c1ccc(OCC(N)=O)cc1)S(C)(=O)=O | -9.15% (inactive) | 
106 | Cc1c(C(=O)O)nnn1-c1nonc1N | 0.48% (inactive) | 
107 | C[n+]1cccc(C(=O)O)c1 | -1.14% (inactive) | 
108 | CSCCC(C(=O)NC1=NCCS1)N1C(=O)c2ccccc2C1=O (stereo not given) | -1.2% (inactive) | 
109 | COc1ccc(N2CCN(C(C)=C3C(=O)c4ccccc4C3=O)CC2)cc1 | 1.97% (inactive) | 
110 | CCCN(CCC)CCCNC(=O)CNC(=O)c1nn(-c2ccc(OC)cc2)c(=O)c2ccccc12 | -16.3% (inactive) | 

Reference: PubChem BioAssay AID686978 (National Center for Advancing Translational Sciences (NCATS), 2013)
